Measured values taken from PubChem BioAssay (Tox21).
Active and inactive are the calls of the source. A call without a number means that no potency is given here. Calls follow the shape of the dose curve; as a rule, active = well fitted curve in the direction sought with a large enough effect in the repeat runs; inconclusive = weak or mixed curves; inactive = flat fitted curve, though single readings scatter.

Test: qHTS assay to test for compound auto fluorescence at 460 nm (blue) in HEK293 cell free culture (AID 720681)
Details: cell-free medium, autofluorescence 405/460 nm (blue); series mostly up to 46 µM
Description: U.S. Tox21 Program National Center for Advancing Translational Sciences [NCATS] NIH Chemical Genomics Center [NCGC] U.S. Environmental Protection Agency [EPA] National Institutes of Environmental Health Sciences [NIEHS] National Toxicology Program [NTP] U.S. Food and Drug Administration [FDA] Tox21 Assay Overview: Compound auto fluorescence often interferes with screening of the compound library against various biological targets and signaling pathways. Some of these compounds may have fluorophoric properties. Such properties may interfere with the assay outputs resulting in false positives and/or negatives. To decrease such complications and ensure the compound activities are relevant in terms of biological response, the Tox21 10K compound library was screened for auto fluorescence. From the fluorophores used as reporter signals in our screening assays, the auto fluorescence equivalencies of compounds against three fluorophores have been evaluated: Triamterene, Fluorescein and Rose Bengal sodium for blue, green and red fluorescence, respectively. The fluorescence intensities were measured using Excitation/Emission wavelengths at 405/460nm, 485/535nm and 540/590nm for blue, green and red labels, respectively. This assay includes the blue fluorescence data.
Tox21 Assay Protocol Summary: 5 uL of culture medium (DMEM containing 10% FBS) per well was dispensed into black wall/clear bottom 1536-well plates using a Multidrop Combi Dispenser (ThermoFisher Scientific, Waltham, MA). After 23 nL compound or DMSO vehicle was transferred into assay plate by a pintool work station (Kalypsys, San Diego, CA), fluorescence intensities in the assay plates were measured by an Envision (PerkinElmer, Shelton, CT) plate reader using three labels for measuring blue, green and red fluorescence at […] 460, 535 and 590nm respectively.
For CNC(=O)c1c(I)c(C(=O)NCC(=O)Nc2c(I)c(C(=O)O)c(I)c(C(=O)NCCO)c2I)c(I)c(N(C)C(C)=O)c1I, the Potency was “inactive”. With C[C@]12CCC(=O)C=C1CC[C@@H]1[C@@H]2[C@@H](O)C[C@@]2(C)[C@H]1CC[C@]2(O)C(=O)COP(=O)(O)O the Potency was “inactive”. In the case of CCCc1nc(C(C)(C)O)c(C(=O)OCc2oc(=O)oc2C)n1Cc1ccc(-c2ccccc2-c2nn[nH]n2)cc1, the Potency is reported as “inactive”. For CCc1ccc2c(c1)N(CC(C)CN(C)C)c1ccccc1S2 (stereo not given), the Potency was “inactive”. In the case of CC(C)=CCC/C(C)=C/C=C/C(C)=C/C=C/C(C)=C/C=C/C=C(C)/C=C/C=C(C)/C=C/C=C(\C)CCC=C(C)C, the Potency is reported as “inactive”. In the case of NC[C@@H]1O[C@H](O[C@H]2[C@@H](O)[C@H](O[C@@H]3[C@@H](O)[C@H](N)C[C@H](N)[C@H]3O[C@H]3O[C@H](CN)[C@@H](O)[C@H](O)[C@H]3N)O[C@@H]2CO)[C@H](N)[C@@H](O)[C@@H]1O, the Potency is reported as “inactive”. For CC(=O)O[C@H]1CC[C@@]2(C)C(=CC[C@H]3[C@@H]4CC[C@H](C(C)=O)[C@@]4(C)CC[C@@H]32)C1, the Potency was “inactive”. With S=C1SCN(Cc2ccccc2)CN1Cc1ccccc1 the Potency was “inactive”. In the case of Nc1ncnc(Nc2ccc(Cl)cc2)n1, the Potency is reported as “inactive”. With CCCCCCCCCCCCCCCC(=O)OCCC1CCN(CCCN2c3ccccc3Sc3ccc(S(=O)(=O)N(C)C)cc32)CC1 the Potency was “inactive”. With CC(=O)N=c1sc(S(N)(=O)=O)nn1C the Potency was “inactive”. With FC(F)(F)C(F)(F)C(F)(F)C(F)(F)C(F)(F)C(F)(F)F the Potency was “inactive”. For C[C@@H]1CCC2[C@@H](C)[C@@H](O)O[C@@H]3O[C@@]4(C)CC[C@@H]1[C@@]23OO4 (stereo not given in full), the Potency was “inactive”. In the case of COCC(=O)Nc1cc(Sc2ccccc2)ccc1N=C(NC(=O)OC)NC(=O)OC, the Potency is reported as “inactive”. With OC[C@H]1O[C@@H](n2cnc3c2NC=NC[C@H]3O)C[C@@H]1O the Potency was “inactive”. For O=C(O)C1CCCN1 (stereo not given), the Potency was “inactive”. In the case of CC(=O)O[C@H]1CC[C@@]2(C)C(=CC[C@@H]3[C@@H]2CC[C@]2(C)C(c4cccnc4)=CC[C@@H]32)C1, the Potency is reported as “inactive”. With C=C[C@]1(C)C[C@@H](OC(=O)CSC(C)(C)CNC(=O)[C@H](N)C(C)C)[C@]2(C)[C@H](C)CC[C@]3(CCC(=O)[C@H]32)[C@@H](C)[C@@H]1O the Potency was “inactive”. In the case of CCN1C(=O)NC(c2ccccc2)C1=O (stereo not given), the Potency is reported as “inactive”. For CCN(CC)CCOc1ccc2nc(N(C)C)sc2c1, the Potency was “inactive”. In the case of Nc1c(Br)cc(Br)cc1CNC1CCC(O)CC1 (stereo not given), the Potency is reported as “inactive”. With CC#CCC(C)[C@H](O)/C=C/[C@@H]1[C@H]2c3cccc(CCCC(=O)O)c3O[C@H]2C[C@H]1O (stereo not given in full) the Potency was “inactive”. In the case of CC1=C(/C=C/C(C)=C/C=C/C(C)=C/C=C/C=C(C)/C=C/C=C(C)/C=C/C2=C(C)C[C@@H](O)CC2(C)C)C(C)(C)C[C@H](O)C1, the Potency is reported as “inactive”. For O=C(CO)[C@@H](O)[C@H](O)[C@@H](O)C(=O)O, the Potency was “inactive”. For CCCCCCCCCCCCCCCCOCCOCCOCCOCCOCCOCCOCCOCCOCCOCCOCCOCCOCCOCCOCCOCCOCCOCCOCCOCCO, the Potency was “inactive”. With Cc1cc(C)c(NC(=O)C[C@H](CC(=O)O)c2cccc3ccccc23)c(C(=O)N2CCC3(CCCC3)CC2)c1 the Potency was “inactive”. In the case of CC(C)(C)C1(O)CCN2CC3c4ccccc4CCc4cccc(c43)C2C1 (stereo not given), the Potency is reported as “inactive”. In the case of COc1ccc(-c2noc(CC(=O)O)c2-c2ccc(OC)cc2)cc1, the Potency is reported as “inactive”. In the case of O=C(CCCCCCCCCCCCC1CCCC1)Nc1ccc(S(=O)(=O)c2ccc(NC(=O)CCCCCCCCCCCCC3CCCC3)cc2)cc1, the Potency is reported as “inactive”. In the case of CC(NNC(=O)c1ccccc1)c1ccccc1 (stereo not given), the Potency is reported as “inactive”. With Cc1c(N)nc(C(CC(N)=O)NCC(N)C(N)=O)nc1C(=O)NC(C(=O)NC(C)C(O)C(C)C(=O)NC(C(=O)NCCc1nc(-c2nc(C(=O)NCCCN[C@@H](C)c3ccccc3)cs2)cs1)C(C)O)C(O[C@@H]1O[C@@H](CO)[C@@H](O)[C@H](O)[C@@H]1O[C@H]1O[C@H](CO)[C@@H](O)[C@H](OC(N)=O)[C@@H]1O)c1cnc[nH]1 (stereo not given in full) the Potency was “inactive”. In the case of CCCCCCCCCCCCCCCC(=O)O[C@@H]1CC(C)=C(/C=C/C(C)=C/C=C/C(C)=C/C=C/C=C(C)/C=C/C=C(C)/C=C/C2=C(C)C[C@@H](OC(=O)CCCCCCCCCCCCCCC)CC2(C)C)C(C)(C)C1, the Potency is reported as “inactive”. For Cc1ccccc1CNc1ncnc2c1ncn2[C@@H]1O[C@H](CO)[C@@H](O)[C@H]1O, the Potency was “inactive”. With C#CCOc1ccc2c(C)cc(=O)oc2c1 the Potency was “inactive”. In the case of C=CC[C@@H]1/C=C(\C)C[C@H](C)C[C@H](OC)[C@H]2O[C@@](O)(C(=O)C(=O)N3CCCC[C@H]3C(=O)O[C@H](/C(C)=C/[C@@H]3CC[C@@H](O)[C@H](OC)C3)[C@H](C)[C@@H](O)CC1=O)[C@H](C)C[C@@H]2OC, the Potency is reported as “inactive”. In the case of NCCC[C@H](N)C(=O)O, the Potency is reported as “inactive”. With CN1CCCC(CN2c3ccccc3Sc3ccccc32)C1 (stereo not given) the Potency was “inactive”. For CC(=C\c1ccccc1)/C=C1/SC(=S)N(CC(=O)O)C1=O, the Potency was “inactive”. In the case of CC1=C(C(=O)OCCN(Cc2ccccc2)c2ccccc2)C(c2cccc([N+](=O)[O-])c2)C(P2(=O)OCC(C)(C)CO2)=C(C)N1 (stereo not given), the Potency is reported as “inactive”. For C[C@H](CSC(=O)c1ccccc1)C(=O)N1C[C@@H](Sc2ccccc2)C[C@H]1C(=O)O, the Potency was “inactive”.
